Inconclusive results are not listed. Calls of active or inactive are those of the source. Unless noted, calls come from the whole dose curve; as a rule, active = well fitted curve in the direction sought with a large enough effect; inconclusive = small, poorly fitted or top-dose-only effect, or another doubt; inactive = no such curve, though single readings can be large; an effect the other way counts as inactive or inconclusive.
How the values were obtained:
[1] = Cytometric Cell-Based qHTS for Inhibitors of the mTORC1 Signaling Pathway in MEF (Tsc2-/-, p53-/-) Cells (AID 2660);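 note: Tsc2 and p53 null MEFs carrying empty vector with compound for 24 h; percent of cells above a phospho-rpS6 to PI ratio cutoff in each well; series mostly up to about 38 µM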
Summary of the method: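 Cells are plated, treated with compound for 24 hrs at 37 degree Celsius, then fixed, blocked and immunostained for phospho-rpS6 Ser235/236. Propidium iodide counterstain follows. Per-well % positive cells is derived from the PI-normalized phospho-S6 signal.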

[2] = High Content Imaging Cell-Based qHTS for Inhibitors of the mTORC1 Signaling Pathway in MEF (Tsc2-/-, p53-/-) Cells (AID 2666);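 note: percent of cells scored positive for phospho-rpS6 Ser235/236 immunostaining by imaging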
Summary of the method: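 MEF Tsc2-/- p53-/- (empty vector), DMEM/10% FBS; cpd 24 h 37 °C; PFA fix, Alexa-488 p-rpS6 S235/236 Ab, Hoechst; imaged; rapamycin-defined inhibition; % positive cells/well.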

[3] = High Content Imaging Cell-Based qHTS for Inhibitors of the mTORC1 Signaling Pathway in MEF Cells (AID 2667);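 note: Tsc2-/- p53-/- MEFs stably re-expressing wild-type Tsc2 exposed 24 h; series mostly up to about 38 µM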
Summary of the method: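 Read-out is the share of phospho-rpS6-positive cells per well, from Hoechst-normalized Alexa-488 Ser235/236 staining imaged on IN Cell. Cells: WT Tsc2-expressing Tsc2-/-, p53-/- MEFs exposed to compound for 24 hrs.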

[4] = Cytometry Cell-Based qHTS for Inhibitors of the mTORC1 Signaling Pathway in MEF cells (AID 2668);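 note: Tsc2-/- p53-/- mouse embryonic fibroblasts stably re-expressing wild-type Tsc2; percent cells positive for phospho-rpS6 Ser235/236 relative to propidium iodide stain; series mostly up to about 38 µM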
Summary of the method: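 MEFs (Tsc2-/-, p53-/- stably expressing WT Tsc2) treated 24 h at 37 degree Celsius, fixed, stained with Alexa-488 anti-phospho-rpS6 Ser235/236 and propidium iodide; Acumen laser scanning. Reported as % positive cells, phospho-S6 normalized to PI.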

[5] = Validation screen for small molecules that induce DNA re-replication in MCF 10A normal breast cells (AID 463097); note: nearly all actives have a fitted effect of over 60% in size
Summary of the method: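 MCF 10A cells exposed to compound 48 hr at 37 C, 5% CO2, then Hoechst-stained 40 min. Laser-scanning imaging of nuclear DNA content (405 nm ex, 500-530 nm em); re-replication scored as rise in nuclei with elevated fluorescence intensity.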

[6] = molecular target: Ubiquitin carboxyl-terminal hydrolase 2 (Homo sapiens) (UniProt O75604); assay: qHTS Validation Assay for Inhibitors of Ubiquitin-specific Protease USP2a Using CHOP2 as the Reporter (AID 463106)
Summary of the method: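 Fluorescence read-out at Ex 485nm/Em 531nm after 60min RT, following addition of 25nM Ub-CHOP2 plus 25nM reporter substrate to USP2 core (10nM) pretreated 30min with compound. Data normalized to NEM full inhibition; concentration-response curves fitted.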

[7] = molecular target: DNA polymerase III PolC-type (Bacillus subtilis (strain 168)) (UniProt P13267); assay: qHTS Validation Assay for the Inhibitors of DNA Replication in Gram-Positive Bacteria (AID 485295);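 note: PicoGreen fluorescence of double-stranded DNA made on primed circular M13 template; series mostly up to about 57 µM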
Summary of the method: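 Reconstituted B. subtilis Pol III holoenzyme (PolC, beta clamp, SSB, primase) preincubated with compound, then M13Gori single-stranded circular template with dNTPs/NTPs added; room temperature reaction. Stopped with EDTA/PicoGreen; dsDNA fluorescence read, EDTA as full-inhibition control.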

[8] = qHTS Validation Assay to Find Inhibitors of Chronic Active B-Cell Receptor Signaling (AID 485345; active = well fitted curve in the direction sought with a large enough effect in the main read-out, with a control signal flat, not every such curve was filed as active)
Summary of the method: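 TMD8 ABC-DLBCL cells stably carrying doxycycline-inducible IkappaBalpha–green luciferase fusion plus unfused red luciferase; compounds 46 uM to 3 nM, 4 h at 37C with doxycycline. Corrected green/red luminescence ratio normalized to 10 uM MG-132 and basal cell wells; curves fitted.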

[9] = molecular target: Tumor susceptibility gene 101 protein (Homo sapiens) (UniProt Q99816); assay: qHTS Validation Assay for Iinhibitors of HIV-1 Budding by Blocking the Interaction of PTAP/TSG101 (AID 485342; calls by dose curve)
Summary of the method: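 Tsg101 binding domain (10 uM) with FITC-labeled PTAP peptide (50 nM) in HEPES pH 7.5 buffer, 20 min at r.t. with compounds. Binding measured by fluorescence polarization.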

Measured: Potency

Chain of DNA polymerase III PolC-type (Bacillus subtilis (strain 168)) (P13267 whole entry, looked up): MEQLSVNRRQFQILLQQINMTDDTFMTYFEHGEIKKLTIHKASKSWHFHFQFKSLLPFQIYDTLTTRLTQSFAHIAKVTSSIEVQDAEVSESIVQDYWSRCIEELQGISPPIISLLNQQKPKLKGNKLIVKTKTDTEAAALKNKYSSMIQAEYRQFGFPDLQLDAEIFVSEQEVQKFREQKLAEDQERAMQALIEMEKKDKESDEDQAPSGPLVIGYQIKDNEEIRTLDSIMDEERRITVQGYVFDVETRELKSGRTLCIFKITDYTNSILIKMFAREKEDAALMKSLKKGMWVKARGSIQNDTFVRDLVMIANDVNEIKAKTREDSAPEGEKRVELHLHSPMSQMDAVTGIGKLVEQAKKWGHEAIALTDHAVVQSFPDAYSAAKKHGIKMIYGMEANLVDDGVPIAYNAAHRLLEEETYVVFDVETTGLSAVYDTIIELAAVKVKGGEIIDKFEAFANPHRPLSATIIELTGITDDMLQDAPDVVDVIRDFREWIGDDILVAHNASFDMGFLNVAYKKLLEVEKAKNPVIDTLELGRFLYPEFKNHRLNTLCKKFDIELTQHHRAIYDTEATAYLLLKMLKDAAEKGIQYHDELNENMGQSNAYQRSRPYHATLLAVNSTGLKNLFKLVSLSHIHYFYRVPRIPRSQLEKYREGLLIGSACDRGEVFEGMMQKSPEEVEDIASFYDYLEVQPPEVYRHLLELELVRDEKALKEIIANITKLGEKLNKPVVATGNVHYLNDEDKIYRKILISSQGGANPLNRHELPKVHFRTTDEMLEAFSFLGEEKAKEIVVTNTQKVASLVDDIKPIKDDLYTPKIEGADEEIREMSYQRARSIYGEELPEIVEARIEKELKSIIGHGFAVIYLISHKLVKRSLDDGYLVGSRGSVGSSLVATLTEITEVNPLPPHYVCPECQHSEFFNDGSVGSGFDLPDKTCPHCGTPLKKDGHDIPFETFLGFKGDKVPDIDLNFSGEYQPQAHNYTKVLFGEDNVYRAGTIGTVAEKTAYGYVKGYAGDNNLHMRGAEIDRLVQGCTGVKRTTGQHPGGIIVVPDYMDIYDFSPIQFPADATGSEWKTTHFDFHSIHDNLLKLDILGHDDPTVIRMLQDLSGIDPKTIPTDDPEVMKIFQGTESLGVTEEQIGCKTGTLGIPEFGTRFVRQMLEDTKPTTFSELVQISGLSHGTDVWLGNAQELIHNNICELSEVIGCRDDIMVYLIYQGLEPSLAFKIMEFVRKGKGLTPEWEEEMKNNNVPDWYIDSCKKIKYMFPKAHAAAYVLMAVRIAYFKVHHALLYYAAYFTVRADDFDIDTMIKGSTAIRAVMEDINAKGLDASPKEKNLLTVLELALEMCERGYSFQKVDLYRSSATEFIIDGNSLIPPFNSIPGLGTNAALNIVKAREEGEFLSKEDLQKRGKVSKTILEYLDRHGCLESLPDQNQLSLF
Chain of Tumor susceptibility gene 101 protein (Homo sapiens) (Q99816 whole entry, looked up, the tested form may be a part): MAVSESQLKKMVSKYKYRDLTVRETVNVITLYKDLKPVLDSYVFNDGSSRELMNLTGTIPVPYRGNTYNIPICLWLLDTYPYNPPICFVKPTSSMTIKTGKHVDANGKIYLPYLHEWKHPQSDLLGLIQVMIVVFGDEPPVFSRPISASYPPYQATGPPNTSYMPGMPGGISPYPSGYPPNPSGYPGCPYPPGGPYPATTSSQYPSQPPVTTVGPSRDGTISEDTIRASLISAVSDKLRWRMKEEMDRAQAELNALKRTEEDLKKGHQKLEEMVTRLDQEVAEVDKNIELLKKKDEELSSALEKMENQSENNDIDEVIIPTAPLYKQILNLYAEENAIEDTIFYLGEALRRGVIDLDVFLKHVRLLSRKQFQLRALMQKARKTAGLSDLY
Chain of Ubiquitin carboxyl-terminal hydrolase 2 (Homo sapiens) (O75604 whole entry, looked up): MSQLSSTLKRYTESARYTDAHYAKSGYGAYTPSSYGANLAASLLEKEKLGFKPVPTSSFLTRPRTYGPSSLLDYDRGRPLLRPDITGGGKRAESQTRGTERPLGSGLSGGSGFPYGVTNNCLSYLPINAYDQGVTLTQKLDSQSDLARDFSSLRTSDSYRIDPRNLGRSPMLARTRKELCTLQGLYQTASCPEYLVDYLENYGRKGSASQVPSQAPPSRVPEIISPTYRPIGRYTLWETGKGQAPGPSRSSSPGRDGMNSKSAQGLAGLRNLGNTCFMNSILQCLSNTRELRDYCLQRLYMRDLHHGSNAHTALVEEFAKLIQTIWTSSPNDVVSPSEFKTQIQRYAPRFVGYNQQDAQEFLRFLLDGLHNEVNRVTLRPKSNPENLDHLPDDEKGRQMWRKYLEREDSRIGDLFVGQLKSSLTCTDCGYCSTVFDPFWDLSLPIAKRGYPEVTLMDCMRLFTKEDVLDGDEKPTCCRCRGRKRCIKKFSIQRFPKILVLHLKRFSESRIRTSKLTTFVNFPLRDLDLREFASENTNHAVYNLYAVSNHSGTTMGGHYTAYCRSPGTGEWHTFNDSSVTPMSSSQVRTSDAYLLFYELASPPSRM

CC1CCN(CC[C@H]2CCCN2S(=O)(=O)c2cccc(O)c2)CC1
not listed: [9]
inactive: all other assays above

CC(N)=O
inactive: all assays above

c1ccc(C2CN3CCSC3=N2)cc1 (stereo not given)
inactive: all assays above

Oc1ccc(Cn2cc[nH]c2=S)cc1
inactive: all assays above

NC1(C(=O)O)CC1
inactive: all assays above

O=[N+]([O-])c1cccc2cn[nH]c12
inactive: all assays above

CSc1nc(N)c2ncn([C@@H]3O[C@H](COP(=O)(O)OP(=O)(O)O)C(O)[C@H]3O)c2n1 (stereo not given in full)
not listed: [5] | [7] | [8]
inactive: all other assays above

CCCn1c(=O)c(C)cn2nc(N)nc12
not listed: [5]
inactive: all other assays above

CC(O)C(O)[C@H]1CNc2nc(N)[nH]c(=O)c2N1 (stereo not given in full)
not listed: [5]
inactive: all other assays above

CCCc1c(-c2ccc(O)cc2)nn(-c2ccc(O)cc2)c1-c1ccc(O)cc1
not listed: [5] | [6] | [8]
inactive: all other assays above

COc1ccc(CCn2nnnc2C2(c3ccc(C)cc3)CC2)cc1
not listed: [5] | [7]
inactive: all other assays above

CCCCCCCCCCC(C)(C)C(=O)Nc1c(OC)cc(OC)cc1OC
not listed: [5] | [7]
inactive: all other assays above

Reference: PubChem BioAssay (NCATS)
